Reference: PubChem BioAssay AID1159580 (chemical genetic matrix, 2015)
Several values for one entry are separate records, joined by “and”; a condition that tells them apart may be missing. Equal entries are not always repeated. About 2,000 (36%) of roughly 5,500 compounds were called active. Inconclusive results (about 18%) are left out. Cut-off read from the data, not from the text of the source: active = normalized growth mostly below about 0.91 (no sharp cut-off); inconclusive = no clear call, values can overlap the other calls; inactive = mostly above about 0.92. The list shows a part of the results.

Assay: chemical genetic growth profiling, strain panel (AID 1159580);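 note: tested at 20 µM; growth read once vehicle control cultures reached saturation at 30 °C; 1 = growth at the plate median or of vehicle wells; lower values mean less growth of the strain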
Settings: S. cerevisiae deletion strains, growth OD

Measured: normalized growth

CN(C)CCC(c1ccccc1)c1ccccn1 (centres undefined)
inactive: locus YAL013W, strain DEP1, hits give low values 0.99 | locus YAL021C, strain ccr4, hits give low values 1.02 | locus YAL026C, strain drs2, hits give low values 1.02 | locus YAL030W, strain snc1, hits give low values 1 | locus YAL040C, strain CLN3, hits give low values 1.01 | locus YBL061C, strain skt5, hits give low values 1.01 | locus YBR009C, strain hhf1, hits give low values 1.01 | locus YBR021W, strain FUR4, hits give low values 1.01 | locus YBR023C, strain chs3, hits give low values 1.01 | locus YBR171W, strain sec66, hits give low values 1.03 | locus YBR229C, strain ROT2, hits give low values 1 | locus YBR231C, strain swc5, hits give low values 1.01 | locus YBR279W, strain paf1, hits give low values 1.01 | locus YCL011C, strain gbp2, hits give low values 1.01 | locus YCL016C, strain dcc1, hits give low values 1.02 | locus YCL029C, strain bik1, hits give low values 1 | locus YCL061C, strain MRC1 (second series), hits give low values 1.01 | locus YCL061C, strain MRC1, hits give low values 1.01 | locus YCL069W, strain vba3, hits give low values 1.01 | locus YCR088W, strain abp1, hits give low values 1 | locus YDL005C, strain med2, hits give low values 1.02 | locus YDL035C, strain GPR1, hits give low values 1.01 | locus YDL040C, strain nat1, hits give low values 1.01 | locus YDL074C, strain BRE1, hits give low values 0.991 | locus YDL101C, strain DUN1, hits give low values 1.01 | locus YDL134C, strain PPH21, hits give low values 1.01 | locus YDL185W, strain tfp1, hits give low values 1 | locus YDL192W, strain arf1, hits give low values 1.01 | locus YDR001C, strain nth1, hits give low values 1.01 | locus YDR069C, strain doa4, hits give low values 0.994 | locus YDR101C, strain arx1, hits give low values 1 | locus YDR137W, strain rgp1, hits give low values 1.03 | locus YDR150W, strain NUM1, hits give low values 1.01 | locus YDR159W, strain sac3, hits give low values 1.02 | locus YDR162C, strain NBP2, hits give low values 1.01 | locus YDR195W, strain ref2 0.981 | locus YDR297W, strain sur2, hits give low values 1 | locus YDR318W, strain mcm21, hits give low values 1.01 | locus YDR334W, strain swr1, hits give low values 1.01 | locus YDR335W, strain msn5, hits give low values 1.01 | locus YDR363W, strain ESC2, hits give low values 1.05 | locus YDR388W, hits give low values 1 | locus YDR392W, strain spt3, hits give low values 0.973 | locus YDR502C, strain sam2, hits give low values 0.994 | locus YEL003W, strain gim4, hits give low values 0.993 | locus YEL037C, strain rad23, hits give low values 1.02 | locus YEL061C, strain CIN8 (second series), hits give low values 1.01 | locus YEL061C, strain CIN8, hits give low values 1 | locus YER002W, strain NOP16, hits give low values 1.01 | locus YER015W, strain faa2, hits give low values 1.01 | locus YER016W, strain bim1, hits give low values 1.01 | locus YER110C, hits give low values 1 | locus YER111C, strain swi4, hits give low values 1.03 | locus YER155C, strain BEM2 (second series), hits give low values 1.02 | locus YER155C, strain BEM2, hits give low values 1 | locus YER167W, strain BCK2, hits give low values 1.01 | locus YFR010W, strain ubp6, hits give low values 1.01 | locus YGL078C, strain dbp3, hits give low values 0.991 | locus YGL086W, strain mad1, hits give low values 0.997 | locus YGL167C, strain pmr1, hits give low values 1.02 | locus YGL173C, strain kem1, hits give low values 1.01 | locus YGL227W, strain vid30, hits give low values 1.02 | locus YGL240W, strain doc1, hits give low values 0.999 | locus YGL248W, strain PDE1, hits give low values 1 | locus YGL253W, strain hxk2, hits give low values 1.02 | locus YGR135W, strain pre9, hits give low values 1.01 | locus YGR229C, strain SMI1, hits give low values 0.992 | locus YGR252W, strain gcn5, hits give low values 0.948 | locus YHR013C, strain ard1, hits give low values 1.03 | locus YHR027C, strain rpn1, hits give low values 1.03 | locus YHR030C, strain SLT2, hits give low values 1.01 and 0.972 | locus YHR079C, strain IRE1 (second series), hits give low values 1.01 | locus YHR079C, strain IRE1, hits give low values 0.975 | locus YHR094C, strain hxt1, hits give low values 1 | locus YHR129C, strain ARP1, hits give low values 0.998 | locus YHR142W, strain chs7, hits give low values 1.01 | locus YHR200W, strain rpn10, hits give low values 0.998 | locus YIL066C, strain RNR3, hits give low values 1.01 | locus YIL073C, strain SPO22, hits give low values 1.04 | locus YIL125W, strain kgd1, hits give low values 1.01 | locus YIR030C, strain dcg1, hits give low values 1.01 | locus YJL092W, strain hpr5, hits give low values 1.01 | locus YJL095W, strain BCK1 (second series), hits give low values 1.01 | locus YJL095W, strain BCK1, hits give low values 0.99 and 0.976 | locus YJL115W, strain asf1, hits give low values 1.01 | locus YJL129C, strain trk1, hits give low values 1.01 | locus YJL134W, strain LCB3, hits give low values 1.01 | locus YJL154C, strain vps35, hits give low values 1.01 | locus YJL164C, strain tpk1, hits give low values 1.01 | locus YJL166W, strain qcr8, hits give low values 1 | locus YJL168C, strain set2, hits give low values 1.01 | locus YJL187C, strain SWE1 (second series), hits give low values 1.01 | locus YJL187C, strain SWE1, hits give low values 1 | locus YJR043C, strain POL32, hits give low values 0.997
